The campaign covered roughly 75,000 compounds. About 5,700 (7.6%) were called active. Inconclusive results (about 7%) are left out. This is one part of a sample in which actives are shown more often than they occur. Calls come from the whole dose curve; as a rule, active = well fitted inhibition curve with a large enough effect; inconclusive = small, poorly fitted or top-dose-only effect; inactive = no such curve, though single readings can be large or run the other way.
% is set by controls: 0 for no effect and ±100 for the full control effect; potency is the fitted concentration of half-maximal effect.

The assay has as its target 3-hydroxyacyl-CoA dehydrogenase type-2 (Homo sapiens) (UniProt Q99714). The assay is described as follows: qHTS Assay for Inhibitors of HSD17B4, hydroxysteroid (17-beta) dehydrogenase 4. Note: nearly all actives have a fitted effect of over 70% in size. Conditions: recombinant HSD17B10, NADH fluorescence kinetic; series mostly up to 57.1 µM; activity change, negative = inhibition: at the top concentration. The text has this: Assay Overview: NIH Molecular Libraries Screening Centers Network [MLSCN] NIH Chemical Genomics Center [NCGC] Structural Genomics Consortium [SGC] Grant number: None HADH2: Hydroxyacyl-Coenzyme A dehydrogenase, type II, was supplied by researchers at the Structural Genomics Consortium, Oxford University lab (PI Udo Oppermann). The mitochondrial enzyme 17-hydroxysteroid dehydrogenase type 10 (HSD17-10) previously classified as type II hydroxyacyl-CoA dehydrogenase (HADH2) catalyzes the NAD+ dependent oxidation of a variety of substrates including acyl-CoAs, androgens and neurosteroids as well as bile acids(Shafqat N, Marschall HU, Filling C, et al. Biochemical Journal. 2003;376(Pt 1):49-60). […] The enzyme was produced by E.coli fermentation as His-tagged recombinant for the purpose of X-ray structure determination, and had been mass-spectrometry characterized. Inhibition of HADH2 activity was screened by utilizing beta-hydroxybutyryl coenzyme A as an electron donor and NAD+ as an electron acceptor/cofactor. An increase in the fluorescence intensity due to conversion of NAD+ to NADH was used to measure the enzyme activity.
Assay Protocol: Buffer: 100 mM Tris-HCl pH 9.0, containing 0.01 % Tween-20. Reagents/Controls: Buffer in columns 3 and 4 as negative control (no enzyme). Substrate/cofactor solution: 1 mM NAD+ and 90 uM beta-hydroxybutyryl coenzyme A (Sigma-Aldrich, St. Louis, MO) final concentrations dispensed throughout the plate. Enzyme: 20 nM HADH2 final concentration in columns 1, 2, 5-48. Column 1 is neutral (100% activity). Column 2 contained titration of apomorphine (Sigma-Aldrich, A 4393, PubChem CID 2215, top concentration 500 uM, then 1:2 dilution in duplicate) Assay Steps: Three uL of enzyme were dispensed to 1536-well Greiner black solid bottom plates. Compounds and controls (23 nL) were transferred via Kalypsys PinTool. The plates were incubated for 15 min at room temperature, and then 1 uL of substrate/cofactor solution was added to start the reaction. The plates were immediately transferred to and read every 30 seconds for 4 min on ViewLux High-throughput CCD imager (Perkin-Elmer) using 360 nm excitation and 450 nm emission fluorescence protocol. The fluorescence intensity difference between the last and the first time points was used to compute reaction progress.
Background: qHTS replaces the single test concentration by a dilution series.
Consider `COc1ccccc1N1CCN(CCN2C(=O)c3ccccc3C(C)(C)C2=O)CC1`, for which the “activity change, negative = inhibition” value was -13.9% (inactive). In the case of `Cc1ccsc1-c1nc(CSCC(=O)NCCN2CCCC2)c(C)o1`, the Potency was 31.6 µM (active).

Turning to `Cc1cc2nc3c(=O)[nH]c(=O)nc-3n(C[C@H](O)[C@H](O)[C@H](O)CO)c2cc1C`, the Potency was 15.8 µM (active). `C[C@@H](Nc1nc(-c2ccccc2)nc2c1oc1ccccc12)C(=O)O`: the “activity change, negative = inhibition” value was -5.05% (inactive). On the same count and under the same terms, the figure for `Cc1ccc(F)cc1NC(=O)c1ccc2c(c1)OCO2` is 6.19% (inactive); for `CCN(Cc1nc2ccccc2c(=O)[nH]1)Cc1cc(=O)oc2cc(C)c(C)cc12` it is -3.58% (inactive). As to `CCOC(=O)C1=C(O)CSC1=Nc1cccc(Cl)c1`, the “activity change, negative = inhibition” value is 5.61% (inactive). Same read-out and setting: for `CO/N=C\[C@@H](C)[C@H](OCc1ccccc1)C(C)C` the value was -1.19% [at 11.4 µM] (inactive).

For the compound `Cc1cccn2c(=O)c3cc(C(=O)N4COCC4(C)C)n(C)c3nc12`, the Potency is 7.94 µM (active). Take `Cn1cccc1Cc1nnc(SCC(=O)NCCc2ccccc2)n1-c1ccc(F)cc1`: the “activity change, negative = inhibition” value is 3.88% (inactive). On to `CCC(=O)c1ccc(OCC(O)CN2CC(C)OC(C)C2)cc1` (stereo not given), for which the “activity change, negative = inhibition” value was 0.889% (inactive). On the same count and under the same terms, the figure for `CCn1c(COc2ccccc2)nnc1SCC(=O)Nc1ccc2c(c1)OCCO2` is 6.16% (inactive).

In the case of `CC(C(=O)O)N1C(=O)c2cccc3cccc1c23` (stereo not given), the “activity change, negative = inhibition” value was 2.71% (inactive). Still for that read-out and setting: the figure for `CCCc1nnc(NC(=O)c2cc(OC)cc(OC)c2)s1` is -11.4% (inactive); for `Cc1nn(CC(=O)Nc2ccc3c(c2)nc(CN2CCCCC2)n3C)c(=O)c2ccccc12` it is -9.44% (inactive). On to `CCN(CC)S(=O)(=O)c1cc(C(=O)Nc2ccccn2)ccc1C`, for which the “activity change, negative = inhibition” value is 4.29% (inactive). Regarding `Cn1c(SCC(=O)N2CCOCC2)nnc1-c1ccc(NC(=O)c2ccccc2F)cc1`, the “activity change, negative = inhibition” value was -3.2% (inactive). On the same count and under the same terms, for `COc1ccc(S(=O)(=O)N2CCCC(C(=O)N3CCN(C)CC3)C2)cc1C` (stereo not given) the value was 10.7% (inactive). For the compound `Cc1ccc(Cc2cncc(O)c2)cc1S(=O)(=O)O`, the “activity change, negative = inhibition” value was -3.12% (inactive).

As for `COc1ccc(S(=O)(=O)N2CCN(C(=O)c3cccs3)CC2)cc1OC`, the Potency was 3.98 µM (active). Consider `Cc1nc2ccccc2c2oc(C(=O)NCCCN3CCC(C)CC3)cc12`, for which the “activity change, negative = inhibition” value is -22.8% (inactive).

Regarding `Cc1sc2c(c1C)c(=O)n(-c1ccccc1)c1nncn21`, the “activity change, negative = inhibition” value was 5.02% (inactive).

As for `Cc1ccc(C(=O)COc2cccc(NC(=O)c3ccco3)c2)cc1`, the “activity change, negative = inhibition” value is -14.7% (inactive).

As to `COC(=O)[C@@H]1C[C@@]2(O)[C@H](O)[C@H](O)[C@H](O)C[C@H]2N1Cc1ccc(C)s1`, the “activity change, negative = inhibition” value is 3.78% (inactive). Turning to `Cc1c(C(=O)CN2CCOCC2)[nH]c2ccccc12`, the “activity change, negative = inhibition” value was -6.78% (inactive). On to `CC(=O)C1C(c2ccc(Cl)cc2)NC(=O)NC1(O)C(F)(F)F` (stereo not given), for which the “activity change, negative = inhibition” value is 0.683% (inactive). For `Cc1noc(C)c1-c1nc(Nc2ccccc2)c2ccccc2n1`, the Potency was 20 µM (active). `CCCC(C(=O)N1CCOCC1)N1C(=O)C2C3C=CC(C3)C2C1=O` (stereo not given): the “activity change, negative = inhibition” value is 3.68% (inactive). The same measure, in the same setting: for `CCn1cc(C(=O)NCc2ccc3c(c2)OCO3)c2cc(OC)c(OC)cc2c1=O` the value was -19.8% (inactive); for `CCCCNc1nc2c(c(=O)[nH]c(=O)n2C)n1CCOc1ccccc1`, 9.4% (inactive). The same measure, in the same setting: for `COc1ccc(OC)c2[nH]c(=O)c(CCNC(=O)C(C)(C)C)cc12` the value was -3.37% (inactive). Take `Cc1c(CN2CCC(C)CC2)c(=O)n(-c2ccccc2)n1C`: the “activity change, negative = inhibition” value is 0.527% (inactive). For `O=C(Nc1ccncc1)c1cc2ccccc2o1`, the “activity change, negative = inhibition” value is 10.3% (inactive).

Take `CN1CCN(S(=O)(=O)c2ccc(NC(=O)C3CCCO3)cc2)CC1` (stereo not given): the “activity change, negative = inhibition” value is 10.7% (inactive). Regarding `Cc1ccc2c(c1)c1ncnc(N3CCc4ccccc4C3)c1n2C`, the Potency is 31.6 µM (active).

On to `Cn1c(=O)c(-c2ccccc2)nc2cnc(N3CCNCC3)nc21`, for which the Potency is 25.1 µM (active).

As for `C#CC(C)(C)NC(=O)CSc1nc2c(c(=O)n(C)c(=O)n2C)n1CCCC`, the “activity change, negative = inhibition” value is -0.34% (inactive).

In the case of `COc1ccc2oc(=O)c(C(=O)O)cc2c1`, the “activity change, negative = inhibition” value is 4.12% (inactive).

`CCn1c(NCCc2ccc(OC)c(OC)c2)nc2c1c(=O)n(C)c(=O)n2C`: the “activity change, negative = inhibition” value is 7.02% (inactive). In the case of `COc1ccc(N2C(=O)c3cccc4cccc(c34)C2=O)nn1`, the Potency is 31.6 µM (active). For `COc1cc(C2C(C(=O)Nc3ccc(F)cc3)=C(C)Nc3nc(CCCO)nn32)cc(OC)c1OC` (stereo not given), the “activity change, negative = inhibition” value was 4.48% (inactive).

As to `c1cncc(-c2nc(N3CCNCC3)c3ccccc3n2)c1`, the “activity change, negative = inhibition” value is -9.08% (inactive).

In the case of `N#Cc1c(NC(=O)CCCN2C(=O)c3ccccc3C2=O)oc(-c2ccccc2)c1-c1ccccc1`, the “activity change, negative = inhibition” value was 5.71% (inactive). On to `CCC(=O)Nc1ccc(C(=O)Nc2ccc3c(c2)C(=O)N(CC2CCCO2)C3=O)cc1` (stereo not given), for which the Potency is 31.6 µM (active). `COc1ccc(S(=O)(=O)N2CCC(C(=O)N3CCOCC3)CC2)cc1OC`: the “activity change, negative = inhibition” value was 7.24% (inactive).

Turning to `O=C1c2cccnc2C(=O)N1Cc1cccs1`, the “activity change, negative = inhibition” value is 5.59% (inactive).

For `COc1ccc(C(=O)N2CCC3(CC2)CCN(c2ccccn2)CC3)cc1`, the Potency was 25.1 µM (active).

With `COc1ccc(-c2nnc(SCC(=O)c3cccs3)o2)c(OC)c1`, the “activity change, negative = inhibition” value was -0.925% (inactive). With `O=C(O)[C@H](CCc1ccccn1)c1ccccc1`, the activity change, negative = inhibition is 1.79% [at 11.4 µM] (inactive). `CC(C)c1ccc(NS(=O)(=O)c2cn(C)c(=O)n(C)c2=O)cc1`: the “activity change, negative = inhibition” value is -7.68% (inactive). With `Cc1nc2ccc(NC(=O)N3CCC(c4ccccc4)C3)cc2nc1C` (stereo not given), the Potency was 25.1 µM (active). On to `CCOC(=O)N1CCN(Cc2nc3c(c(=O)n(C)c(=O)n3C)n2Cc2ccccc2)CC1`, for which the “activity change, negative = inhibition” value was 12.7% (inactive). Still for that read-out and setting: for `CCn1ncc(Br)c1C(=O)Nc1cc(C)ccc1F` the value was 7.14% (inactive); for `O=C(CCCCn1c(=O)[nH]c2ccccc2c1=O)NCc1ccc2c(c1)OCO2`, -18.5% (inactive); for `CCc1ccc(N2CC(C(=O)NC3=NCCS3)CC2=O)cc1` (stereo not given), 5.64% (inactive).

(Values after PubChem BioAssay AID893 (National Center for Advancing Translational Sciences (NCATS), 2007).)
